# Values without a mark were called inactive. Activity calls are given as the source filed them. Calls follow the shape of the dose curve; as a rule, active = well fitted curve in the direction sought with a large enough effect in the repeat runs; inconclusive = weak or mixed curves; inactive = flat fitted curve, though single readings scatter.
# Assay: qHTS assay to test for compound auto fluorescence at 535 nm (green) in HEK293 cells (AID 720680)
# Conditions: green autofluorescence 485/535 nm; series mostly up to 91.3 µM
# Source text: U.S. Tox21 Program National Center for Advancing Translational Sciences [NCATS] NIH Chemical Genomics Center [NCGC] U.S. Environmental Protection Agency [EPA] National Institutes of Environmental Health Sciences [NIEHS] National Toxicology Program [NTP] U.S. Food and Drug Administration [FDA] Tox21 Assay Overview: Compound auto fluorescence often interferes with screening of the compound library against various biological targets and signaling pathways. Some of these compounds may have fluorophoric properties. Such properties may interfere with the assay outputs resulting in false positives and/or negatives. To decrease such complications and ensure the compound activities are relevant in terms of biological response, the Tox21 10K compound library was screened for auto fluorescence. From the fluorophores used as reporter signals in our screening assays, the auto fluorescence equivalencies of compounds against three fluorophores have been evaluated: Triamterene, Fluorescein and Rose Bengal sodium for blue, green and red fluorescence, respectively. The fluorescence intensities were measured using Excitation/Emission wavelengths at 405/460nm, 485/535nm and 540/590nm for blue, green and red labels, respectively. This assay includes the green fluorescence data.
# Tox21 Assay Protocol Summary: 2,000 HEK293 cells in 5 uL of culture medium containing 10% dialyzed FBS per well were dispensed into black wall/clear bottom 1536-well plates using a Multidrop Combi Dispenser (Thermo Scientific). The assay plates were incubated for 4-5 hr at 37C to allow cell attachment to the well bottom, followed by the transfer of 23 nL compound or DMSO vehicle by a pintool work station (Kalypsys, San Diego, CA). After the assay plates were incubated overnight at 37C and 5% CO2, fluorescence intensities in the assay plates were measured by an Envision (PerkinElmer, Shelton, CT) plate reader using three labels for measuring blue, green and red fluorescence at […] 460, 535 and 590nm respectively.
# % is scaled to controls: 0 for no effect and ±100 for the full control effect.
Structure (SMILES),outcome,"fluorescence, % of fluorescein"
CCCCCCCC/C=C\CCCCCCCC(=O)OCCO,inactive,
CC(=O)N[C@@H](Cc1ccc(O)cc1)C(=O)O,inactive,
CCC1CCC(CCC(=O)O)C1 (stereo not given),inactive,
CC(C)(C(=O)c1cccnc1)c1cccnc1,,0.0635% [at 18.6 µM]
c1ccc(CNc2ncnc3c2ncn3C2CCCCO2)cc1 (stereo not given),inactive,
COc1cc(C(C)=O)ccc1OCCCN1CCC(c2noc3cc(F)ccc23)CC1,inactive,
O=C(CCS)OCC(COC(=O)CCS)(COC(=O)CCS)COC(=O)CCS,inactive,
O=[N+]([O-])c1ccc2ncccc2c1,inactive,
Cc1ccc(Cl)cc1N,inactive,
Cc1c(C2(c3cc(Br)c(O)c(Br)c3C)OS(=O)(=O)c3ccccc32)cc(Br)c(O)c1Br,inactive,
Cc1ccc(NC(=O)N(C)C)cc1NC(=O)N(C)C,inactive,
CCN(CC)c1ccc(C(=C2C=CC(=[N+](CC)CC)C=C2)c2ccc(S(=O)(=O)O)cc2S(=O)(=O)[O-])cc1,inactive,
COc1ccc(-c2cc(=S)ss2)cc1,inactive,
COc1ccc(CCN(C)CCCN2CCc3cc(OC)c(OC)cc3CC2=O)cc1OC,inactive,
CSSc1ccoc1C,inactive,
O=C(Nc1ccc(C(=O)O)c(O)c1)c1ccccc1,inactive,
CC(C)C1CCC(C(=O)N[C@H](Cc2ccccc2)C(=O)O)CC1 (stereo not given in full),inactive,
Nc1ccn([C@H]2CS[C@@H](CO)O2)c(=O)n1,inactive,
C[C@H](CS)C(=O)N1CCC[C@H]1C(=O)O,inactive,
CCCCCC,inactive,

Structure (SMILES),outcome,"fluorescence, % of fluorescein"
CNc1c2c(nn1C)CCCC2,inactive,
CCOC(=O)C(C)O (stereo not given),inactive,
CCC(CO)(CO)CO,inactive,
CC(C)C(=O)OCCOc1ccccc1,inactive,
CC[C@H]1OC(=O)[C@H](C)[C@@H](O[C@H]2C[C@@](C)(OC)[C@@H](O)[C@H](C)O2)[C@H](C)[C@@H](O[C@@H]2O[C@H](C)C[C@H](N(C)C)[C@H]2O)[C@](C)(O)C[C@@H](C)/C(=N\OCOCCOC)[C@H](C)[C@@H](O)[C@]1(C)O,inactive,
CCCCCCCCCCCCCOC(=O)CCSCCC(=O)OCCCCCCCCCCCCC,,-0.0169% [at 18.6 µM]
O=C(O)CCS,inactive,
CCC(Cl)CC(Cl)C(Cl)C(Cl)C(Cl)C(C)Cl (stereo not given),,0.0197% [at 13.4 µM]
CC(C)COC(=O)COc1cc(Cl)c(Cl)cc1Cl,inactive,
O=C(NS(=O)(=O)/C=C/c1ccccc1)c1ccc(F)cc1Cl,inactive,
CC(C)(C)S,inactive,
CC(=O)NCCO,inactive,
CCCCCc1ccco1,inactive,
O=S(=O)(Cl)c1c(Cl)cccc1Cl,inactive,
CCCCCCOC(=O)CCCCC,inactive,
CC1=CC[C@@H]2C[C@H]1C2(C)C,,-0.149% [at 18.6 µM]
CCSC(=O)N(CC)CC,inactive,
CSCC[C@H](NC(=O)[C@H](Cc1c[nH]c2ccccc12)NC(=O)CCNC(=O)OC(C)(C)C)C(=O)N[C@@H](CC(=O)O)C(=O)N[C@@H](Cc1ccccc1)C(N)=O,inactive,
CC(=O)OCC1=C(C(=O)O)N2C(=O)[C@@H](NC(=O)CSc3ccncc3)[C@H]2SC1,inactive,
O=C(c1ccccc1)c1ccc(O)cc1,inactive,

# From PubChem BioAssay (Tox21)
